Records with an inconclusive call do not appear. Active and inactive are the calls of the source. Rule for the calls, unless noted: active = hit-call score of the fitted dose curve at least 0.9, where 1 is the maximum; inconclusive = response in the unintended direction; inactive = score below 0.9.
molecular target: mouse Estrogen Receptor alpha (Era), Esr1 (gene 13982) (UniProt P19785); assay: NVS_NR_mERa: NovaScreen (NVS) Nuclear Receptor Binding Assay for mouse Estrogen Receptor alpha (Era) (AID 2283378);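 note: hit means loss of bound radioligand signal relative to DMSO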
Sequence (P19785 whole entry, looked up): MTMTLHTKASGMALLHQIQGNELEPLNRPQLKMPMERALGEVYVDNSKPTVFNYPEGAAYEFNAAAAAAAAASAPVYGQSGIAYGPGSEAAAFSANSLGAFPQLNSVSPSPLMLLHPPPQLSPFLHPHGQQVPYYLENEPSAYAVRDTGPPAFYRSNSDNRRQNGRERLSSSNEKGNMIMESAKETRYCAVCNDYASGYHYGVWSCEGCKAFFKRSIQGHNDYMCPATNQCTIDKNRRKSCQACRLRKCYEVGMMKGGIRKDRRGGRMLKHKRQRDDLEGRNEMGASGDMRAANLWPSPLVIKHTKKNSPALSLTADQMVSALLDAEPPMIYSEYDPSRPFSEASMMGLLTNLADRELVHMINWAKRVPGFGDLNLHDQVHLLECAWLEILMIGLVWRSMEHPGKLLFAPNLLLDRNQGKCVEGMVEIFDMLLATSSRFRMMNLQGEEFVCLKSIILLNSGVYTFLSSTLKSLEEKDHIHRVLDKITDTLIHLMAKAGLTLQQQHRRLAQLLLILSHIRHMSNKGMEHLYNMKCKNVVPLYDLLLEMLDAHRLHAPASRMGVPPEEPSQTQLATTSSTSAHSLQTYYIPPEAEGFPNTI
How it was run: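 Cell-free radioligand competitive displacement binding, read by filter-based scintillation counting 18 h after dosing. Primary screen run in duplicate at 25 uM, actives retested in concentration series; loss of signal versus DMSO.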

| Structure (SMILES) | outcome | AC50 |
| --- | --- | --- |
| CC(C)C1=CC2=CC[C@@H]3[C@](C)(CCC[C@@]3(C)C(=O)O)[C@H]2CC1 | inactive | – |
| CCCCC/C=C\C/C=C\CCCCCCCC(=O)OC | inactive | – |
| C=CC(C)(CCC=C(C)C)OC(=O)CC(C)C (configuration not stated) | inactive | – |
| CCCCCCCCCCCCCOP(=O)(O)O | – | 39.4 µM (active) |
| CC/C=C\C/C=C\C/C=C\CCCCCCCC(=O)O | inactive | – |
| O=S1(=O)OC(c2ccc(O)cc2)(c2ccc(O)cc2)c2ccccc21 | – | 20.1 µM (active) |
| Cc1cccc(N(C)C(=S)Oc2ccc3ccccc3c2)c1 | inactive | – |
| CC(C)c1ccc2c(c1)CC[C@H]1[C@](C)(CN)CCC[C@]21C | inactive | – |
| CN(C)c1ccc(N=Nc2ccccc2C(=O)O)cc1 | inactive | – |
| O=C1CCCCCN1SSN1CCCCCC1=O | inactive | – |
| CC(=O)OC(C)C | inactive | – |
| O=C(O)CCCCCCCCCC(=O)O | inactive | – |
| CC(=O)[C@H]1[C@H](C#N)C[C@H]2[C@@H]3CC=C4C[C@@H](O)CC[C@]4(C)[C@H]3CC[C@@]21C | – | 4.26 µM (active) |
| CC(C)(C)C(=O)CCc1ccc(Cl)cc1 | inactive | – |
| CCCCCCCC/C=C\CCCCCCCC(=O)O | – | 35.8 µM (active) |
| COc1ccc(-c2coc3cc(O)ccc3c2=O)cc1 | – | 0.143 µM (active) |

| Structure (SMILES) | outcome | AC50 |
| --- | --- | --- |
| NC(CO)(CO)CO | inactive | – |
| CCC(C)OC(=O)c1ccc(O)cc1 (configuration not stated) | – | 4.99 µM (active) |
| COc1ccc(C(Cl)=C(c2ccc(OC)cc2)c2ccc(OC)cc2)cc1 | – | 4.88 µM (active) |
| C=C[C@](C)(O)CC[C@@H]1[C@@]2(C)CCCC(C)(C)[C@@H]2CC[C@@]1(C)O | inactive | – |
| O=C1Nc2ccccc2C1(c1ccc(O)cc1)c1ccc(O)cc1 | – | 6.61 µM (active) |
| CC(C)(c1cc(Br)c(OCCO)c(Br)c1)c1cc(Br)c(OCCO)c(Br)c1 | inactive | – |
| CCC(Cc1ccccc1)(C(=O)c1ccc(N2CCOCC2)cc1)N(C)C (configuration not stated) | inactive | – |
| O=C(c1ccc(O)cc1)c1ccc(O)cc1O | – | 1.29 µM (active) |
| CCC(=O)Oc1ccc(/C(CC)=C(\CC)c2ccc(OC(=O)CC)cc2)cc1 | – | 0.0132 µM (active) |
| CCOC(=O)N1CCC(=C2c3ccc(Cl)cc3CCc3cccnc32)CC1 | inactive | – |
| CN(C)c1ccc(C(=N)c2ccc(N(C)C)cc2)cc1 | inactive | – |
| O=CN1CCCCC1 | inactive | – |
| O=C(O)CCCC[C@@H]1SC[C@@H]2NC(=O)N[C@@H]21 | inactive | – |
| [Cl][Bi]([Cl])([c]1ccccc1)([c]1ccccc1)[c]1ccccc1 | inactive | – |
| O=C(O)c1ccccc1Nc1cccc(C(F)(F)F)c1 | inactive | – |

molecular target: Estrogen receptor (Homo sapiens) (UniProt P03372); assay: OT_ERa_GFPERaERE_0480: Odyssey Thera (OT) 8-hour HeLa Transcription Induction Assay for Estrogen Receptor (AID 2283381; active = hit-call score of the fitted dose curve at least 0.9, where 1 is the maximum; inactive = score below 0.9)
Sequence (P03372 whole entry, looked up): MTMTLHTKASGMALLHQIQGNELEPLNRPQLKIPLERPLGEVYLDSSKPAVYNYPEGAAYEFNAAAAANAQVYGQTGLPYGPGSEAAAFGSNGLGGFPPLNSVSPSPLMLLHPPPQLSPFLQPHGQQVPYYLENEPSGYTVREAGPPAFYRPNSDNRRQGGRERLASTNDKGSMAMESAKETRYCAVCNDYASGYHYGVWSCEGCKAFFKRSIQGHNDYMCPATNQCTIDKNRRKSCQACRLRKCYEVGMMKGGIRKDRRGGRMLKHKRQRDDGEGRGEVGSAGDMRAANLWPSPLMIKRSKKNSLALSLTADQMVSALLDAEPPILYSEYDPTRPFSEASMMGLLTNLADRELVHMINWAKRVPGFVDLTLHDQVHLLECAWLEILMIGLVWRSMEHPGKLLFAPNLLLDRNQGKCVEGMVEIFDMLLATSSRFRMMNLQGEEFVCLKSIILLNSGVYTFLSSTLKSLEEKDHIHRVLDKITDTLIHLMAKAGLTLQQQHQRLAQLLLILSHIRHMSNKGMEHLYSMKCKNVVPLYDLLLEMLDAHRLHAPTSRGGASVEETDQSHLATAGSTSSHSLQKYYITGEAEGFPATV
How it was run: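 Cells (HeLa) receive compound; after 8 h, reporter fluorescence is imaged and quantified by high-content analysis. Gain-of-signal relative to DMSO gives the endpoint.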

| Structure (SMILES) | outcome | AC50 |
| --- | --- | --- |
| CC(C)C1=CC2=CC[C@@H]3[C@](C)(CCC[C@@]3(C)C(=O)O)[C@H]2CC1 | inactive | – |
| CCCCC/C=C\C/C=C\CCCCCCCC(=O)OC | inactive | – |
| CCCCCCCCCCCCCOP(=O)(O)O | inactive | – |
| CC/C=C\C/C=C\C/C=C\CCCCCCCC(=O)O | inactive | – |
| O=S1(=O)OC(c2ccc(O)cc2)(c2ccc(O)cc2)c2ccccc21 | – | 73 µM (active) |
| CN(C)c1ccc(N=Nc2ccccc2C(=O)O)cc1 | inactive | – |
| CC(=O)OC(C)C | – | 69.2 µM (active) |
| CC(=O)[C@H]1[C@H](C#N)C[C@H]2[C@@H]3CC=C4C[C@@H](O)CC[C@]4(C)[C@H]3CC[C@@]21C | inactive | – |
| CCCCCCCC/C=C\CCCCCCCC(=O)O | inactive | – |
| NC(CO)(CO)CO | inactive | – |
| CN(C)c1ccc(C(=N)c2ccc(N(C)C)cc2)cc1 | inactive | – |
| O=C(O)CCCC[C@@H]1SC[C@@H]2NC(=O)N[C@@H]21 | inactive | – |

molecular target: Estrogen receptor (Homo sapiens) (UniProt P03372); assay: OT_ERa_GFPERaERE_0120: Odyssey Thera (OT) 2-hour HeLa Transcription Induction Assay for Estrogen Receptor (AID 2283382)
How it was run: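 Measures ESR1 pathway reporter gain-of-signal in HeLa cells after a 2-hour treatment, detected as fluorescent protein induction by microscopy, DMSO as baseline.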

| Structure (SMILES) | outcome |
| --- | --- |
| CC(C)C1=CC2=CC[C@@H]3[C@](C)(CCC[C@@]3(C)C(=O)O)[C@H]2CC1 | inactive |
| CCCCC/C=C\C/C=C\CCCCCCCC(=O)OC | inactive |
| CCCCCCCCCCCCCOP(=O)(O)O | inactive |
| CC/C=C\C/C=C\C/C=C\CCCCCCCC(=O)O | inactive |
| O=S1(=O)OC(c2ccc(O)cc2)(c2ccc(O)cc2)c2ccccc21 | inactive |
| CN(C)c1ccc(N=Nc2ccccc2C(=O)O)cc1 | inactive |
| CC(=O)OC(C)C | inactive |
| CC(=O)[C@H]1[C@H](C#N)C[C@H]2[C@@H]3CC=C4C[C@@H](O)CC[C@]4(C)[C@H]3CC[C@@]21C | inactive |
| CCCCCCCC/C=C\CCCCCCCC(=O)O | inactive |
| NC(CO)(CO)CO | inactive |
| CN(C)c1ccc(C(=N)c2ccc(N(C)C)cc2)cc1 | inactive |
| O=C(O)CCCC[C@@H]1SC[C@@H]2NC(=O)N[C@@H]21 | inactive |

molecular target: Bile acid receptor (Homo sapiens) (UniProt Q96RI1); assay: OT_FXR_FXRSRC1_0480: Odyssey Thera (OT) 8-hour HEK293T Protein-Complementation Assay for Farnesoid X receptor/SRC-1 Co-activator (AID 2283383)
Sequence (Q96RI1 whole entry, looked up, the tested form may be a part): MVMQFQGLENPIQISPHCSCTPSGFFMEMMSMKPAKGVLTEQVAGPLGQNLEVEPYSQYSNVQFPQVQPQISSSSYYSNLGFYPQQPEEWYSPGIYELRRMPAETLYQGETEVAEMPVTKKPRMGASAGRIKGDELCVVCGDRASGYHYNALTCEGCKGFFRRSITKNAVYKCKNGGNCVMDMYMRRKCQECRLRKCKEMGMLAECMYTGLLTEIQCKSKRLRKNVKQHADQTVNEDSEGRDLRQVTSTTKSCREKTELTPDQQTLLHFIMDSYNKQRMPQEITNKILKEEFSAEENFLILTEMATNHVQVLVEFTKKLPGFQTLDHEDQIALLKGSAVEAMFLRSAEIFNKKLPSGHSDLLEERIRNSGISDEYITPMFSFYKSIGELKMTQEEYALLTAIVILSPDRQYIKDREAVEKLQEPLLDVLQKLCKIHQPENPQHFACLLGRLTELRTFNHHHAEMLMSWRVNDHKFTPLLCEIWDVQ
How it was run: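 Co-activator recruitment to FXR was measured in living HEK293T cells, where interaction of the two fused partners restored an active fluorescent reporter. Signal gain after 8 h treatment was referenced to DMSO.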

| Structure (SMILES) | outcome |
| --- | --- |
| CC/C=C\C/C=C\C/C=C\CCCCCCCC(=O)O | inactive |
| CC(=O)[C@H]1[C@H](C#N)C[C@H]2[C@@H]3CC=C4C[C@@H](O)CC[C@]4(C)[C@H]3CC[C@@]21C | inactive |
| CCCCCCCC/C=C\CCCCCCCC(=O)O | inactive |

molecular target: Retinoic acid receptor RXR-alpha (Homo sapiens) (UniProt P19793); assay: OT_NURR1_NURR1RXRa_0480: Odyssey Thera (OT) 8-hour HEK293T Protein Complementation Assay for Nurr1/retinoid X receptor (RXR) (AID 2283385)
Sequence (P19793 whole entry, looked up, the tested form may be a part): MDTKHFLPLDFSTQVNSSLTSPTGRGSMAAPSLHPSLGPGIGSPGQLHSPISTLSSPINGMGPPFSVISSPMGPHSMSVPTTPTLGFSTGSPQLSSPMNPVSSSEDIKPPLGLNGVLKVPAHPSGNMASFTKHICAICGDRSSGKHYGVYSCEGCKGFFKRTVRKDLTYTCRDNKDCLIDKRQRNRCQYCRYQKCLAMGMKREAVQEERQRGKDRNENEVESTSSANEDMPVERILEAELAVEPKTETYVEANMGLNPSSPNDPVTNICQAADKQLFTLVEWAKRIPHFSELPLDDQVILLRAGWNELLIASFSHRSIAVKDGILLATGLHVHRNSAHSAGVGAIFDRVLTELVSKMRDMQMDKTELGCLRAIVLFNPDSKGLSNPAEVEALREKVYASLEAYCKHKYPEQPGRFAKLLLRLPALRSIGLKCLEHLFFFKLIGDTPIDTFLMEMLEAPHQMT
How it was run: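 Compounds are applied to HEK293T cells carrying Nurr1 and RXRα linked to reporter fragments. After 8 h, fluorescence intensity reports heterodimer formation, with DMSO as baseline.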

| Structure (SMILES) | outcome | AC50 |
| --- | --- | --- |
| CC(C)C1=CC2=CC[C@@H]3[C@](C)(CCC[C@@]3(C)C(=O)O)[C@H]2CC1 | inactive | – |
| CCCCC/C=C\C/C=C\CCCCCCCC(=O)OC | – | 12 µM (active) |
| CCCCCCCCCCCCCOP(=O)(O)O | inactive | – |
| CC/C=C\C/C=C\C/C=C\CCCCCCCC(=O)O | inactive | – |
| CN(C)c1ccc(N=Nc2ccccc2C(=O)O)cc1 | inactive | – |
| CC(=O)OC(C)C | inactive | – |
| NC(CO)(CO)CO | inactive | – |
| CN(C)c1ccc(C(=N)c2ccc(N(C)C)cc2)cc1 | – | 27.7 µM (active) |
| O=C(O)CCCC[C@@H]1SC[C@@H]2NC(=O)N[C@@H]21 | inactive | – |
